{"source": "PubChem BioAssay", "note": "Unmarked numbers belong to inactive results. The source made the active and inactive calls. Unless noted, the rule behind the calls is not given here."}
{"assay": "Pseudomonas biofilm growth suppression – PAO1 strain, BacTiter-Glo luminescence, LB-PBS, primary screen (AID 1144)", "conditions": "P. aeruginosa PAO1 biofilm, 12 h, higher = more signal"}
{"smiles": "COc1ccc(C#Cc2ccc3c(c2)[C@]2(C(=O)N3)[C@H](C(=O)Nc3nc4ccccc4s3)[C@H]3C(=O)O[C@H](c4ccccc4)[C@H](c4ccccc4)N3[C@@H]2c2ccc(O)cc2)cc1", "z-score": -0.782}
{"smiles": "C=C(CC1([C@@H](NP(=O)(c2ccccc2)c2ccccc2)[C@H]2C[C@@H]2CCCC)CC1)c1ccccc1", "z-score": 0.955}
{"smiles": "C=CCN1C(=O)[C@@]2(CC=C)N=C(c3ccc(OCCCO)cc3)O[C@H]2c2ccccc21", "z-score": -0.776}
{"smiles": "CCCC[C@@H]1C[C@H]1[C@@H](NC(=O)c1ccco1)c1ccc(-c2ccccc2)cc1", "z-score": 0.0577}
{"smiles": "C=C(C)[C@@H]1CC=C(C(O)C2C=CC3C(=O)N(C)C(=O)C3N2Nc2ccccc2)CC1", "note": "(stereo not given in full)", "z-score": -0.309}
{"smiles": "O=C1C2C=CC(C(O)Cc3ccccc3)N(n3cnnc3)C2C(=O)N1Cc1ccccc1", "note": "(stereo not given)", "z-score": 0.0973}
{"smiles": "C=C(COC)/C(=C/C[C@@H](OC(C)=O)c1ccc(OCCO)cc1)c1cnc2ccccc2c1", "z-score": -0.826}
{"smiles": "COCCOC(=O)N1C(=O)[C@@]2(c3cc(C#CCNC(N)=O)ccc31)[C@H](C(=O)N1CCN(c3ncccn3)CC1)[C@H]1C(=O)O[C@H](c3ccccc3)[C@H](c3ccccc3)N1[C@@H]2c1ccc(OCCO)cc1", "z-score": -0.82}
{"smiles": "C=CCOC(=O)[C@@H]1[C@H]2C(=O)O[C@H](c3ccccc3)[C@H](c3ccccc3)N2[C@H](c2ccc(OCCOC(=O)[C@@H]3C[C@@H]4C(=O)NCC(=O)N4[C@@H]3c3ccc(O)cc3)cc2)[C@@]12C(=O)Nc1ccc(I)cc12", "z-score": -0.725}
{"smiles": "CC#CC(=O)Oc1ccccc1C=CC(=O)OCC", "z-score": -1.69}
{"smiles": "CCCC[C@@H]1C[C@H]1[C@@H](NC(=O)c1ccco1)c1ccccc1C(F)(F)F", "z-score": 0.431}
{"assay": "basal CRE-LacZ reporter activity in PC12 – cell-based, unstimulated, primary screen (AID 1145)", "conditions": "no forskolin, luminescence, 4.5 h, higher = more signal, called active from +8 up or from −8 down"}
{"smiles": "COCCOC(=O)N1C(=O)[C@@]2(c3ccccc31)[C@H](c1ccc(O)cc1)N1[C@H](c3ccccc3)[C@H](c3ccccc3)OC(=O)[C@H]1[C@@H]2C(=O)Nc1nc2ccccc2s1", "z-score": -0.467}
{"smiles": "C=CCOC(=O)[C@H]1[C@@H]2C(=O)O[C@@H](c3ccccc3)[C@@H](c3ccccc3)N2[C@@H](c2ccc(OCCOC(=O)[C@H]3C[C@H]4C(=O)N[C@@H](CCCCN(C)C)C(=O)N4[C@H]3c3ccc(O)cc3)cc2)[C@]12C(=O)Nc1ccc(I)cc12", "z-score": -0.268}
{"smiles": "NC(=O)[C@@H]1[C@H]2C(=O)O[C@H](c3ccccc3)[C@H](c3ccccc3)N2[C@H](c2ccc(O)cc2)[C@@]12C(=O)Nc1ccccc12", "z-score": -0.491}
{"smiles": "CC(C)C[C@@H]1NC(=O)[C@H](C(C)C)NC(=O)[C@@]23C(=O)N[C@@H](Cc4ccccc4)C2[C@H](C)[C@@]2(C)O[C@H]2C3/C=C/CC/C=C/CNC1=O", "note": "(stereo not given in full)", "z-score": -0.319}
{"smiles": "COC(=O)C(CC#Cc1ccc2c(c1)[C@]1(C(=O)N2)[C@H](c2ccc(OCCO)cc2)N2[C@H](c3ccccc3)[C@H](c3ccccc3)OC(=O)[C@H]2[C@@H]1C(=O)Nc1nc2ccccc2s1)C(=O)OC", "z-score": -0.375}
{"smiles": "O=C1NC(=O)C2C1C=CC(C(O)c1cc(C(F)(F)F)cc(C(F)(F)F)c1)N2Nc1ccccn1", "note": "(stereo not given)", "z-score": 0.0501}
{"smiles": "Cc1ccc(S[C@]2(C(=O)NCCCN(C)C)CC(=O)N(Cc3cc(C(F)(F)F)cc(C(F)(F)F)c3)[C@@H]2c2ccc(CO)cc2I)cc1", "z-score": -0.994}
{"smiles": "C=C(C(=O)CC[C@@H](OC(=O)c1cccnc1)c1ccccc1OCCO)C(C)C", "z-score": "8.13 (active)"}
{"smiles": "COc1cc(NN2C(C(O)c3ccco3)C=CC3C(=O)N(c4ccccc4)C(=O)C32)cc(OC)c1OC", "note": "(stereo not given)", "z-score": 0.0501}
{"smiles": "COC(=O)[C@@]1(Cc2ccc(OC)cc2)[C@H]2c3cc(C(=O)N(C)C)n(CCc4ccccn4)c3C[C@H]2CN1C(=O)c1ccccc1", "z-score": 1.92}
{"smiles": "O=C(NC1CC1)[C@@H]1c2ccccc2C(=O)N(Cc2ccccc2Cl)[C@H]1c1ccc(CO)cc1", "z-score": -0.0888}
{"smiles": "COC(=O)[C@@]1(Cc2ccc(F)cc2)[C@H]2c3cc(C(=O)N(C)C)n(Cc4ccccc4)c3C[C@H]2CN1C(=O)c1ccccc1", "z-score": -0.379}
{"smiles": "O=C1C2C=CC(C(O)CCc3ccccc3)N(Nc3ccccc3F)C2C(=O)N1c1ccccc1", "note": "(stereo not given)", "z-score": -0.331}
{"smiles": "C=C[C@H](CO[Si](CC)(CC)CC)N(Cc1ccc(OC(C)=O)c(OC)c1)S(=O)(=O)c1ccc(Br)cc1", "z-score": -0.263}
